According to PubChem BioAssay AID1159580 (chemical genetic matrix, 2015):
About 2,000 (36%) of roughly 5,500 compounds were called active. Roughly 18% stayed inconclusive and do not appear here. Rule as the data show it: active = normalized growth mostly below about 0.91 (no sharp cut-off); inconclusive = no clear call, values can overlap the other calls; inactive = mostly above about 0.92. Some of the results follow.

Experiment: chemical genetic growth profiling, strain panel (AID 1159580);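 also: tested at 20 µM; growth read once vehicle control cultures reached saturation at 30 °C; 1 = growth at the plate median or of vehicle wells; lower values mean less growth of the strain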
Conditions: S. cerevisiae deletion strains, growth OD

Measured: normalized growth

CC(C)CCCC(C)[C@H]1CCC2C3CC[C@H]4CC(=O)CC[C@]4(C)C3CC[C@@]21C (stereo not given in full)
inactive: locus YAL021C, strain ccr4, hits give low values 0.957 | locus YAL026C, strain drs2, hits give low values 1 | locus YAL030W, strain snc1, hits give low values 0.996 | locus YBL061C, strain skt5, hits give low values 0.998 | locus YBR009C, strain hhf1, hits give low values 1.03 | locus YBR023C, strain chs3, hits give low values 0.989 | locus YBR171W, strain sec66, hits give low values 0.991 | locus YBR231C, strain swc5, hits give low values 1.01 | locus YBR279W, strain paf1, hits give low values 0.997 | locus YCL011C, strain gbp2, hits give low values 0.975 | locus YCL016C, strain dcc1, hits give low values 0.995 | locus YCL061C, strain MRC1, hits give low values 0.977 | locus YCL069W, strain vba3, hits give low values 0.992 | locus YCR088W, strain abp1, hits give low values 0.982 | locus YDL005C, strain med2, hits give low values 0.986 | locus YDL040C, strain nat1, hits give low values 0.984 | locus YDR001C, strain nth1, hits give low values 0.987 | locus YDR069C, strain doa4, hits give low values 0.993 | locus YDR137W, strain rgp1, hits give low values 0.958 | locus YDR159W, strain sac3, hits give low values 0.984 | locus YDR195W, strain ref2 0.974 | locus YDR297W, strain sur2, hits give low values 0.983 | locus YDR334W, strain swr1, hits give low values 0.96 | locus YDR335W, strain msn5, hits give low values 0.97 | locus YDR392W, strain spt3, hits give low values 0.97 | locus YEL003W, strain gim4, hits give low values 0.981 | locus YEL037C, strain rad23, hits give low values 0.987 | locus YEL061C, strain CIN8 (second series), hits give low values 0.98 | locus YER015W, strain faa2, hits give low values 1.02 | locus YER016W, strain bim1, hits give low values 0.985 | locus YER111C, strain swi4, hits give low values 0.995 | locus YER155C, strain BEM2 (second series), hits give low values 1.01 | locus YFR010W, strain ubp6, hits give low values 0.969 | locus YGL167C, strain pmr1, hits give low values 0.998 | locus YGL173C, strain kem1, hits give low values 0.988 | locus YGL227W, strain vid30, hits give low values 0.994 | locus YGL240W, strain doc1, hits give low values 1.03 | locus YGL253W, strain hxk2, hits give low values 0.984 | locus YHR013C, strain ard1, hits give low values 0.972 | locus YHR027C, strain rpn1, hits give low values 0.986 | locus YHR142W, strain chs7, hits give low values 0.93 | locus YJL092W, strain hpr5, hits give low values 0.961 | locus YJL095W, strain BCK1 (second series), hits give low values 1.01 | locus YJL115W, strain asf1, hits give low values 0.971 | locus YJL129C, strain trk1, hits give low values 0.935 | locus YJL154C, strain vps35, hits give low values 0.992 | locus YJL164C, strain tpk1, hits give low values 0.979 | locus YJL166W, strain qcr8, hits give low values 0.992 | locus YJL187C, strain SWE1, hits give low values 0.991 | locus YKL160W, strain elf1, hits give low values 0.963 | locus YKR026C, strain gcn3, hits give low values 0.991 | locus YKR091W, strain srl3, hits give low values 0.984 | locus YLL001W, strain dnm1, hits give low values 0.987 | locus YLL026W, hits give low values 0.997 | locus YLL041C, strain sdh2, hits give low values 0.979 | locus YLR027C, strain aat2, hits give low values 0.988 | locus YLR221C, strain rsa3, hits give low values 0.962 | locus YLR258W, strain gsy2, hits give low values 1.01 | locus YLR262C, strain YPT6 (second series), hits give low values 1 | locus YLR320W, strain mms22, hits give low values 0.993 | locus YLR342W, strain FKS1, hits give low values 0.993 | locus YLR357W, strain rsc2, hits give low values 0.996 | locus YLR370C, strain arc18, hits give low values 0.98 | locus YLR384C, strain iki3, hits give low values 0.996 | locus YML120C, strain ndi1, hits give low values 0.949 | locus YMR058W, strain fet3, hits give low values 0.973 | locus YMR125W, strain sto1, hits give low values 0.981 | locus YMR129W, hits give low values 0.957 | locus YMR205C, strain PFK2, hits give low values 1.02 | locus YMR231W, strain pep5, hits give low values 0.985 | locus YNL071W, strain lat1, hits give low values 0.989 | locus YNL209W, strain ssb2, hits give low values 0.992 | locus YNL248C, strain rpa49, hits give low values 0.935 | locus YNL322C, strain KRE1 (second series), hits give low values 0.981 | locus YNR049C, strain mso1, hits give low values 0.986 | locus YOR001W, strain rrp6, hits give low values 0.941 | locus YOR070C, strain gyp1, hits give low values 0.994 | locus YOR080W, strain dia2, hits give low values 0.976 | locus YOR083W, strain WHI5, hits give low values 0.952 | locus YOR106W, strain vam3, hits give low values 0.974 | locus YOR265W, strain rbl2, hits give low values 0.989 | locus YOR270C, strain vph1, hits give low values 0.981 | locus YOR290C, strain snf2, hits give low values 0.976 | locus YPL051W, strain arl3, hits give low values 0.975 | locus YPL078C, strain atp4, hits give low values 0.949 | locus YPL106C, strain sse1, hits give low values 1.01 | locus YPL240C, strain hsp82, hits give low values 0.987

CC(C)CCCC(C)C1CCC2C3CCC4CC(=O)CCC4(C)C3CCC12C (stereo not given)
inactive: locus YAL013W, strain DEP1, hits give low values 1.01 | locus YBR021W, strain FUR4, hits give low values 1.02 | locus YBR229C, strain ROT2, hits give low values 1 | locus YCL029C, strain bik1, hits give low values 1.02 | locus YDL035C, strain GPR1, hits give low values 1.06 | locus YDL074C, strain BRE1, hits give low values 1.07 | locus YDL101C, strain DUN1, hits give low values 1.02 | locus YDL134C, strain PPH21, hits give low values 1.03 | locus YDL185W, strain tfp1, hits give low values 1.01 | locus YDL192W, strain arf1, hits give low values 1.05 | locus YDR101C, strain arx1, hits give low values 1.02 | locus YDR150W, strain NUM1, hits give low values 1 | locus YDR162C, strain NBP2, hits give low values 1.05 | locus YDR318W, strain mcm21, hits give low values 1.01 | locus YDR388W, hits give low values 1.02 | locus YDR502C, strain sam2, hits give low values 1.01 | locus YEL061C, strain CIN8, hits give low values 1.02 | locus YER110C, hits give low values 1.02 | locus YER155C, strain BEM2, hits give low values 1 | locus YER167W, strain BCK2, hits give low values 1 | locus YGL078C, strain dbp3, hits give low values 1.02 | locus YGL086W, strain mad1, hits give low values 1.02 | locus YGL248W, strain PDE1, hits give low values 1.04 | locus YGR078C, strain PAC10, hits give low values 1.03 | locus YGR135W, strain pre9, hits give low values 1.03 | locus YGR252W, strain gcn5, hits give low values 1 | locus YHR030C, strain SLT2, hits give low values 1.02 | locus YHR079C, strain IRE1 (second series), hits give low values 1 | locus YHR094C, strain hxt1, hits give low values 1.04 | locus YHR129C, strain ARP1, hits give low values 1.02 | locus YHR200W, strain rpn10, hits give low values 1.01 | locus YIL066C, strain RNR3, hits give low values 1.05 | locus YIL073C, strain SPO22, hits give low values 1.11 | locus YIL125W, strain kgd1, hits give low values 1.01 | locus YIR030C, strain dcg1, hits give low values 1.02 | locus YJL095W, strain BCK1, hits give low values 1.06 | locus YJL134W, strain LCB3, hits give low values 1.01 | locus YJL168C, strain set2, hits give low values 1.01 | locus YJL187C, strain SWE1 (second series), hits give low values 1.03 | locus YJR043C, strain POL32, hits give low values 1.02 | locus YJR075W, strain HOC1, hits give low values 1.03 | locus YKL009W, strain mrt4, hits give low values 1.06 | locus YKL068W, hits give low values 1.01 | locus YKL085W, strain MDH1 (second series), hits give low values 1.02 | locus YKL085W, strain MDH1, hits give low values 1.02 | locus YKL190W, strain CNB1, hits give low values 1 | locus YKR001C, strain vps1, hits give low values 1.09 | locus YLR039C, strain RIC1, hits give low values 1.08 | locus YLR058C, strain SHM2, hits give low values 1.03 | locus YLR102C, strain apc9, hits give low values 1.02 | locus YLR262C, strain YPT6, hits give low values 1.09 | locus YLR268W, strain sec22, hits give low values 1.06 | locus YLR330W, strain CHS5, hits give low values 1.02 | locus YLR342W, strain FKS1 (second series), hits give low values 1.06 | locus YLR371W, strain rom2, hits give low values 1.01 | locus YLR418C, strain cdc73, hits give low values 1.05 | locus YML016C, strain PPZ1, hits give low values 1.02 | locus YML032C, strain rad52, hits give low values 1.02 | locus YML124C, strain tub3, hits give low values 1.01 | locus YMR078C, strain ctf18, hits give low values 1.01 | locus YMR223W, strain ubp8, hits give low values 1.04 | locus YMR263W, strain SAP30, hits give low values 1.02 | locus YMR307W, strain GAS1, hits give low values 1.19 | locus YNL067W, strain RPL9B, hits give low values 1.02 | locus YNL128W, strain TEP1, hits give low values 1.06 | locus YNL153C, strain GIM3, hits give low values 1.03 | locus YNL233W, strain BNI4, hits give low values 1 | locus YNL250W, strain rad50, hits give low values 1.02 | locus YNL271C, strain bni1, hits give low values 1.01 | locus YNL298W, strain CLA4, hits give low values 1.01 | locus YNL307C, strain MCK1, hits give low values 1.01 | locus YNL322C, strain KRE1, hits give low values 1.01 | locus YNR052C, strain pop2, hits give low values 1.01 | locus YOL012C, strain htz1 1.43 | locus YOL147C, strain pex11, hits give low values 1.01 | locus YOR061W, strain CKA2, hits give low values 1.04 | locus YOR069W, strain VPS5, hits give low values 1.01 | locus YOR136W, strain idh2, hits give low values 1.02 | locus YOR144C, strain elg1, hits give low values 1.01 | locus YOR184W, strain ser1, hits give low values 1.07 | locus YOR316C, strain cot1, hits give low values 1.02 | locus YPL055C, strain LGE1, hits give low values 1.03 | locus YPL241C, strain CIN2, hits give low values 1.01 | locus YPR119W, strain clb2, hits give low values 1.01 | locus YPR141C, strain kar3, hits give low values 1.02 | locus YPR163C, strain tif3, hits give low values 1.03 | locus YPR167C, strain met16, hits give low values 1.02 | strain wtn01, hits give low values 1.04
